The values below come from PubChem BioAssay (EPA / NIEHS).

Each structure is given as a SMILES string. The source made the active and inactive calls. Rule for the calls: active = hit-call score of the fitted dose curve at least 0.9, where 1 is the maximum; inactive = score below 0.9.

Read-out in this assay: Matrix Metallopeptidase 9 (MMP9), MMP9 (gene 4318)
The assay is described as follows: BSK_KF3CT_MMP9: BioMAP Diversity Plus: KF3CT Assay for Matrix Metallopeptidase 9 (MMP9) Biomarker Activity (AID 2283074).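 For AC50: MMP9 protein level quantified by ELISA in the co-culture.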 The following applies: primary human keratinocytes with fibroblasts; actives raise or lower the signal. The procedure, abridged: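 Human keratinocyte/foreskin fibroblast co-culture; compound added; 24 h; MMP-9 by ELISA; bidirectional fit vs DMSO baseline.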
For orientation: AC50 means the concentration at which the activity in the assay is half-maximal. With `Oc1ccccc1O`, the AC50 was 8.72 µM (active). The same measure, in the same setting: the value for `CCN(CC)CCOc1ccc(C(=C(Cl)c2ccccc2)c2ccccc2)cc1` was 11.7 µM (active). Turning to `CC(COCC(C)OC(=O)c1ccccc1)OC(=O)c1ccccc1` (stereo not given), the result was inactive. In the case of `CC(C)OC(=O)C(C)(C)Oc1ccc(C(=O)c2ccc(Cl)cc2)cc1`, the outcome was inactive. Turning to `Cc1cc(Cc2ccc(N)c(C)c2)ccc1N`, the result was inactive. Still for that read-out and setting: then `C/C=C/C=C/C(=O)O`, with “inactive”; and `CCCCCCCCCCCCCCCCO`, with “inactive”. For `CC(=O)OC1CC(C)OC(C)O1` (stereo not given), the result was inactive.

Take `O=C(Oc1ccccc1)c1cccc(C(=O)Oc2ccccc2)c1`: the outcome was inactive. As for `CC(C)(C)c1ccccc1`, the result was inactive. With `O=C1OC(c2ccc(O)cc2)(c2ccc(O)cc2)c2ccccc21`, the AC50 was 29.5 µM (active). `CCOCCOCCO`: the result was inactive. Consider `CC(C)(O)c1ccc(CNC(=O)c2cccnc2Oc2ccc(F)cc2)cc1`, for which the outcome was inactive.

As for `CC(C)COC(=O)CCCCC(=O)OCC(C)C`, the result was inactive. On to `CC(=O)[C@@]1(O)CC[C@H]2[C@@H]3CCC4=CC(=O)CC[C@]4(C)[C@H]3CC[C@@]21C`, for which the outcome was inactive.

As to `COC(=O)CCC(=O)OC`, the result was inactive. Consider `CO[C@@H]1COCC[C@@H]1N[C@@H]1CC[C@@](C(=O)N2CCc3ncc(C(F)(F)F)cc3C2)(C(C)C)C1`, for which the result was inactive. On the same count and under the same terms, the value for `CCc1cc(C2=C(C(=O)O)N(c3ccccc3C(F)(F)F)S(=O)(=O)c3ccccc32)cc2c1OCO2` was “inactive”; that for `O=C(O)c1[nH]n(-c2ccc(S(=O)(=O)O)cc2)c(=O)c1N=Nc1ccc(S(=O)(=O)O)cc1` was “inactive”. On the same count and under the same terms, the value for `Cc1ccc(-c2cc(C(F)(F)F)nn2-c2ccc(S(N)(=O)=O)cc2)cc1` was “inactive”; that for `CC(=O)OCC(COC(C)=O)OC(C)=O` was “inactive”.

Turning to `O=C(N[C@@H](c1ccccc1)[C@@H]1CCCCN1)c1cccc(C(F)(F)F)c1Cl`, the AC50 was 30.8 µM (active). As for `O=C(O)CC(O)(CC(=O)O)C(=O)O`, the outcome was inactive.

Regarding `Cc1cn([C@H]2C=C[C@@H](CO)O2)c(=O)[nH]c1=O`, the result was inactive. Regarding `CCCC(=O)O`, the outcome was inactive. Same read-out and setting: then `O=[Si]=O`, with “inactive”; and `CC(C)c1cccc(C(C)C)c1NC(=O)NS(=O)(=O)c1cc(C(C)(C)O)co1`, with “inactive”; and `CC(=O)CC(c1ccccc1)c1c(O)c2ccccc2oc1=O` (stereo not given), with “inactive”. Still for that read-out and setting: then `Nc1nc(Cl)nc2c1ncn2[C@H]1C[C@H](O)[C@@H](CO)O1`, with “inactive”. For `CCCCCCCCCCCCCCOS(=O)(=O)O`, the AC50 was 8.96 µM (active).
